# Test results from PubChem BioAssay (Tox21).
# Values without a mark were called inactive. Inconclusive results are not listed. Where a call stands in place of a potency, no number is given. Activity calls are given as the source filed them. The call rests on the fitted dose curve; in most records, active means well fitted curve in the direction sought with a large enough effect in the repeat runs; inconclusive means weak or mixed curves; inactive means no such curve, though single readings can be large; an effect the other way counts as inactive or inconclusive.
# Columns and labels:
# [1] = Caspase-3/7 induction in HepG2 cells by small molecules, qHTS assay (AID 1346978); further: nearly all actives have a fitted effect of over 15% in size; further: potency means the concentration at half of the fitted maximal effect
# Method in brief: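 Wild-type HepG2 cells, 2,000/well, settled 5 hr at 37 C and 5% CO2, then compound-treated for 17 hr; caspase-3/7 activity read by luminescent Caspase-Glo 3/7 after 30 min at room temperature.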
# [2] = Caspase-3/7 induction in CHO-K1 cells by small molecules, qHTS assay (AID 1346980); further: nearly all actives have a fitted effect of over 15% in size
# Method in brief: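 Wild-type CHO-K1 cells exposed to compounds for 17hr at 37 C, 5% CO2. Caspase-3/7 activity then measured by Caspase-Glo 3/7 luminescence after 30min at room temperature.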
# [3] = Caspase-3/7 induction in HepG2 cells by small molecules, qHTS cell viability counter screen (AID 1346981); further: nearly all actives have a fitted effect of over 30% in size; further: potency means the concentration at half of the fitted maximal effect
# Method in brief: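 After a 5-hr attachment period at 37 C and 5% CO2, wild-type HepG2 cells received compounds in DMSO. Sixteen hours later CellTiter-Fluor was dispensed and the fluorescent signal quantified after a further hour.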
# [4] = target: Nuclear receptor subfamily 1 group I member 2 (Homo sapiens) (UniProt O75469); assay: Human pregnane X receptor (PXR) small molecule agonists, qHTS assay (AID 1346982); further: nearly all actives have a fitted effect of over 35% in size; further: potency means the concentration at half of the fitted maximal effect
# Sequence of Nuclear receptor subfamily 1 group I member 2 (Homo sapiens) (O75469 whole entry, looked up): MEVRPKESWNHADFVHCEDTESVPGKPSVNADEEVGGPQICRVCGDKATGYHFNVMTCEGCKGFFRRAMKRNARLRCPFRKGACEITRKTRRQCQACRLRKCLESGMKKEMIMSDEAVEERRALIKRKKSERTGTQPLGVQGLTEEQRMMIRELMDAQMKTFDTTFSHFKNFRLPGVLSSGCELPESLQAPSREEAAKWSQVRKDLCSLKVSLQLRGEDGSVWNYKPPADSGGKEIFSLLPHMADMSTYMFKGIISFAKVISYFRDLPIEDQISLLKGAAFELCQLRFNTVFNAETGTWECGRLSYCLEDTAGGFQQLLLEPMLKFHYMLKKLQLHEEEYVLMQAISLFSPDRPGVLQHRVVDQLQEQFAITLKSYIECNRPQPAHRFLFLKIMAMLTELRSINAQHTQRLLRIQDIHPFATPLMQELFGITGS
# Method in brief: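 Tox21 qHTS; PXR-Luc HepG2; compounds pinned from DMSO; 24 hr, 37 C; ONE-Glo luciferase detection, 30 min room temperature.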
# [5] = target: Nuclear receptor subfamily 1 group I member 2 (Homo sapiens) (UniProt O75469); assay: Human pregnane X receptor (PXR) activation by small molecules, qHTS assay (AID 1346985); further: nearly all actives have a fitted effect of over 40% in size; further: potency means the concentration at half of the fitted maximal effect
# Method in brief: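 DPX-2 cells (HepG2 co-transfected with a PXR response element and a CYP3A4-promoter luciferase construct) were seeded at 2,000 per well, rested 5 hr at 37C, then exposed to DMSO-dissolved compounds for 24 hr. Activation was read as luciferase luminescence.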
# [6] = target: Cytochrome P450 2D6 (Homo sapiens) (UniProt P10635); assay: Cytochrome P450 Family 2 Subfamily D Member 6 (CYP2D6) small molecule antagonists: luciferase reporter qHTS assay (AID 1671196); further: nearly all actives have a fitted effect of over 50% in size; further: potency means the concentration at half of the fitted maximal effect
# Sequence of Cytochrome P450 2D6 (Homo sapiens) (P10635 whole entry, looked up): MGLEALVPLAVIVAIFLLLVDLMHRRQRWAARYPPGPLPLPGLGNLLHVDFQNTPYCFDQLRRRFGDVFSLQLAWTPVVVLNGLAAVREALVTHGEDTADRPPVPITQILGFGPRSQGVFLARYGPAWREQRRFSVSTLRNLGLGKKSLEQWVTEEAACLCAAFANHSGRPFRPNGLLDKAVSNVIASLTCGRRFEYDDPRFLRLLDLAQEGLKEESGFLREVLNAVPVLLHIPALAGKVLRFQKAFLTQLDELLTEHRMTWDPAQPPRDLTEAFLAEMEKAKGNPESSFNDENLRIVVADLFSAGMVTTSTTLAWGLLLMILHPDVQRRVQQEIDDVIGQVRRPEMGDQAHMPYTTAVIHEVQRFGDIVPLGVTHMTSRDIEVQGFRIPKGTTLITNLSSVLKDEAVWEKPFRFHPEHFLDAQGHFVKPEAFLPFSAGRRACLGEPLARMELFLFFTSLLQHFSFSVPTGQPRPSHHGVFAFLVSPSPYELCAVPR
# Method in brief: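 Room-temperature luminescent CYP2D6 activity assay: compound preincubated 10 min with enzyme–substrate mix, NADPH-initiated reaction 1 h, detection reagent 20 min before reading.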
# [7] = Caspase-3/7 induction in CHO-K1 cells by small molecules, qHTS cell viability counter screen (AID 1346979); further: nearly all actives have a fitted effect of over 35% in size; further: potency means the concentration at half of the fitted maximal effect
# Method in brief: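 Wild-type CHO-K1 cells (1,500/well) treated with compound after 5 h plating; after 16 h at 37C, viability read as CellTiter-Fluor fluorescence following 1 h reagent incubation, in the same wells as the caspase read.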
# [8] = target: Nuclear receptor subfamily 1 group I member 2 (Rattus norvegicus) (UniProt Q9R1A7); assay: Rat pregnane X receptor (rPXR) activation by small molecules, qHTS assay (AID 1346983); details: rPXR luciferase reporter cells, One-Glo luminescence, 24 h; max activation: active compounds read high; further: nearly all actives have a fitted effect of over 20% in size
# Sequence of Nuclear receptor subfamily 1 group I member 2 (Rattus norvegicus) (Q9R1A7 whole entry, looked up): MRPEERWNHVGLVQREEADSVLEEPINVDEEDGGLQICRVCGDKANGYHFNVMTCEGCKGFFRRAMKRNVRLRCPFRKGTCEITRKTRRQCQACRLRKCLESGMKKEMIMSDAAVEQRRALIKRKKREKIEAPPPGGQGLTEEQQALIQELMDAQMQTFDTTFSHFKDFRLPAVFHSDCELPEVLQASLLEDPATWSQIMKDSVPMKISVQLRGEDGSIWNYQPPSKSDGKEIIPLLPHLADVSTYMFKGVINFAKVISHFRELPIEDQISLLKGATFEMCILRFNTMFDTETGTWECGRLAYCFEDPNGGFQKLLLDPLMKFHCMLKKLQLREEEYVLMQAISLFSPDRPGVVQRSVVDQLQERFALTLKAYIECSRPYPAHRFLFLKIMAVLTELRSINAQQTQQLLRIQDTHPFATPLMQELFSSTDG
# Method in brief: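 Cell-based rPXR activation assay: rPXR cells, 2,000 per well, rested 5hr at 37 C, then exposed to compounds in DMSO for 24 hr at 37 C. Luciferase activity read by One-Glo luminescence after 30 min at room temperature.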
# [9] = target: Nuclear receptor subfamily 1 group I member 2 (Homo sapiens) (UniProt O75469); assay: CYP3A4 induction through human pregnane X receptor (PXR) by small molecules, qHTS assay (AID 1346984); further: nearly all actives have a fitted effect of over 40% in size
# Method in brief: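 Cells (DPX-2; HepG2 with PXR element plus CYP3A4-promoter luciferase) settled 5hr, then were treated 24hr at 37C. A 3hr, 3uM-final Luciferin-IPA step preceded luminescence measurement with One-Glo.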
structure (smiles),measurement,setting,value
COc1ccccc1Oc1c(NS(=O)(=O)c2ccc(C(C)(C)C)cc2)nc(-c2ncccn2)nc1OCCO,Potency,[1],inactive
same,Potency,[2],inactive
CN1C(=O)N(c2ccccc2Br)Cc2cnc(Nc3ccc4c(c3)OCC(CO)O4)nc21 (centres undefined),Potency,[1],6.11 µM (active)
same,Potency,[3],15.4 µM (active)
CC(=O)c1ccc([N+](=O)[O-])cc1,Potency,[1],inactive
same,Potency,[2],inactive
same,Potency,[3],inactive
COc1ccccc1N1CCN(CC(O)COc2cccc3ccccc23)CC1 (centres undefined),Potency,[1],inactive
same,Potency,[2],inactive
CN(C(=O)CN(CCO)CC(=O)N(C)C(C)(C)Cc1ccccc1)C(C)(C)Cc1ccccc1,Potency,[1],inactive
same,Potency,[2],inactive
same,Potency,[3],inactive
same,Potency,[4],2.37 µM (active)
same,Potency,[5],8.91 µM (active)
N#[N+]c1ccc2c(S(=O)(=O)[O-])cccc2c1O,Potency,[1],inactive
same,Potency,[2],inactive
same,Potency,[3],inactive
same,Potency,[4],inactive
same,Potency,[6],31.7 µM (active)
CC(C)(c1ccccc1)c1ccccc1,Potency,[1],inactive
same,Potency,[7],inactive
same,Potency,[2],inactive
same,Potency,[3],inactive
same,Potency,[6],58.8 µM (active)
O=C1c2ccccc2C(=O)N1CCc1noc(-c2ccc(CN3CCCCCC3)s2)n1,Potency,[1],inactive
same,Potency,[2],inactive
same,Potency,[4],14.1 µM (active)
O=c1c(O)c(-c2ccc(O)cc2)oc2cc(O)cc(O)c12,Potency,[1],inactive
same,Potency,[2],inactive
same,Potency,[3],60.9 µM (active)
CCCCN(CCN(CCCC)C(=O)N1CCOCC1)C(=O)N1CCOCC1,Potency,[1],inactive
same,Potency,[7],inactive
same,Potency,[2],inactive
same,Potency,[3],inactive
same,Potency,[6],inactive
CC[C@]1(O)C[C@H]2CN(CCc3c([nH]c4ccccc34)[C@@](C(=O)OC)(c3cc4c(cc3OC)N(C=O)[C@H]3[C@@](O)(C(=O)OC)[C@H](OC(C)=O)[C@]5(CC)C=CCN6CC[C@]43[C@@H]65)C2)C1,Potency,[1],inactive
same,Potency,[2],inactive
same,Potency,[5],8.91 µM (active)
same,Potency,[6],inactive
Oc1cccc(O)c1O,Potency,[1],inactive
same,Potency,[2],inactive
same,Potency,[4],60.6 µM (active)
same,max activation,[8],-5.99%
same,Potency,[9],inactive
same,Potency,[5],inactive
CCOC(=O)OC(C)OC(=O)[C@@H]1N2C(=O)[C@@H](NC(=O)[C@H](N)c3ccccc3)[C@H]2SC1(C)C (some centres undefined),Potency,[1],inactive
same,Potency,[2],inactive
same,Potency,[3],inactive
same,max activation,[8],0.482%
OCCN1CCN(CCCN2c3ccccc3Sc3ccc(Cl)cc32)CC1,Potency,[7],29.8 µM (active)
same,Potency,[3],26.6 µM (active)
same,Potency,[4],10.6 µM (active)
same,max activation,[8],5.45%
same,Potency,[5],inactive
O=C(CCCN1CC=C(n2c(=O)[nH]c3ccccc32)CC1)c1ccc(F)cc1,Potency,[1],inactive
same,Potency,[2],inactive
same,Potency,[3],inactive
same,max activation,[8],0.857%
same,Potency,[9],inactive
CC/C=C1/OC(=O)c2ccccc21,Potency,[1],inactive
same,Potency,[2],inactive
same,Potency,[3],inactive
same,Potency,[4],inactive
COc1ccccc1NC(=O)c1cc2ccccc2cc1O,Potency,[1],inactive
same,Potency,[2],inactive
same,Potency,[3],inactive
same,Potency,[4],24.3 µM (active)
same,Potency,[6],inactive
O=C(CCc1ccc(O)cc1)c1c(O)cc(O)cc1O,Potency,[1],inactive
same,Potency,[2],inactive
same,Potency,[3],inactive
C=C/C(C)=C/C/C=C(\C)CCC=C(C)C,Potency,[1],inactive
same,Potency,[2],inactive
same,Potency,[3],inactive
same,Potency,[4],27.3 µM (active)
CCCCCCCCOc1ccc(C(=O)O)cc1,Potency,[1],inactive
same,Potency,[2],inactive
same,Potency,[3],inactive
same,Potency,[4],60.4 µM (active)
CC(C)C(O)(c1ccc(OC(F)(F)F)cc1)c1cncnc1 (centres undefined),Potency,[1],inactive
same,Potency,[2],inactive
same,Potency,[3],inactive
CCOC(=O)c1ccccc1C(=C1C=C(Br)C(=O)C(Br)=C1)c1cc(Br)c(O)c(Br)c1,Potency,[1],inactive
same,Potency,[2],inactive
same,Potency,[4],51.3 µM (active)
same,Potency,[6],inactive
CC(CC1c2ccccc2CCc2ccccc21)CN(C)C (centres undefined),Potency,[1],inactive
same,Potency,[2],inactive
same,Potency,[6],0.977 µM (active)
C=C1C[C@@]23CC[C@H]4[C@@](C)(CCC[C@@]4(C)C(=O)O[C@@H]4O[C@H](CO)[C@@H](O)[C@H](O)[C@H]4O)[C@@H]2CC[C@]1(O[C@@H]1O[C@H](CO)[C@@H](O)[C@H](O[C@@H]2O[C@H](CO)[C@@H](O)[C@H](O)[C@H]2O)[C@H]1O[C@@H]1O[C@H](CO)[C@@H](O)[C@H](O)[C@H]1O)C3,Potency,[1],inactive
same,Potency,[2],inactive
same,Potency,[3],inactive
same,Potency,[6],inactive
C[C@H]1C[C@H](O)c2ccsc2S1(=O)=O,Potency,[1],inactive
same,Potency,[2],inactive
same,Potency,[3],inactive
same,Potency,[6],inactive
CC(C)(C)C(=O)C(=O)O,Potency,[1],inactive
same,Potency,[7],inactive
same,Potency,[2],inactive
same,Potency,[3],inactive
same,Potency,[6],inactive
O=C1c2ccccc2C(=O)C1(O)O,Potency,[7],54.8 µM (active)
same,Potency,[2],inactive
same,Potency,[4],61.4 µM (active)
same,Potency,[6],35.8 µM (active)
C[C@@H](CN(C)C)CN1c2ccccc2Sc2ccccc21,Potency,[1],inactive
same,Potency,[2],inactive
same,Potency,[3],inactive
same,Potency,[5],inactive
Clc1ccc(Nc2nnc(Cc3ccncc3)c3ccccc23)cc1,Potency,[1],inactive
same,Potency,[2],inactive
same,Potency,[4],29.8 µM (active)
same,max activation,[8],1.3%
same,Potency,[9],inactive
same,Potency,[5],3.98 µM (active)
same,Potency,[6],17.4 µM (active)
O=C=Nc1cccc(C(F)(F)F)c1,Potency,[1],inactive
same,Potency,[2],inactive
same,Potency,[3],inactive
same,Potency,[6],inactive
COC(=O)C1=C(C)NC(C)=C(C(=O)O[C@@H]2CCCN(Cc3ccccc3)C2)[C@@H]1c1cccc([N+](=O)[O-])c1,Potency,[1],inactive
same,Potency,[7],29.8 µM (active)
same,Potency,[2],inactive
same,Potency,[6],15.5 µM (active)
CN1CCCC(CC2c3ccccc3Sc3ccccc32)C1 (centres undefined),Potency,[2],inactive
same,Potency,[3],inactive
same,max activation,[8],-1.72%
same,Potency,[5],inactive
same,Potency,[6],0.389 µM (active)
COC(=O)c1nc(Cl)c(Cl)nc1N,Potency,[1],inactive
same,Potency,[7],8.41 µM (active)
same,Potency,[2],inactive
same,Potency,[4],10.6 µM (active)
CN1C[C@H](C(=O)N[C@]2(C)O[C@@]3(O)[C@@H]4CCCN4C(=O)[C@H](Cc4ccccc4)N3C2=O)C[C@@H]2c3cccc4[nH]cc(c34)C[C@H]21,Potency,[7],26.6 µM (active)
same,Potency,[3],26.6 µM (active)
same,Potency,[4],10.6 µM (active)
Cc1cc(C)c(N)cc1C,Potency,[1],inactive
same,Potency,[7],inactive
same,Potency,[2],inactive
same,Potency,[3],inactive
same,Potency,[6],22.4 µM (active)
CC1=Nc2ccc3ccccc3c2C1(C)C,Potency,[1],inactive
same,Potency,[2],inactive
same,Potency,[4],30.6 µM (active)
same,Potency,[6],35.6 µM (active)
CC=C(Cl)Cl,Potency,[1],inactive
same,Potency,[7],inactive
same,Potency,[2],inactive
same,Potency,[3],inactive
same,Potency,[6],inactive
CC1(C)[C@H](C(=O)O)N2C(=O)C[C@H]2S1(=O)=O,Potency,[1],inactive
same,Potency,[7],inactive
same,Potency,[2],inactive
same,Potency,[3],inactive
same,Potency,[6],inactive
CN1C(=O)c2ccccc2C1=O,Potency,[1],inactive
same,Potency,[2],inactive
same,Potency,[3],inactive
same,Potency,[4],inactive
C[C@@]12CCC[C@H]1[C@@H]1CC[C@H]3C[C@@H](O)CC[C@]3(C)[C@H]1CC2,Potency,[1],inactive
same,Potency,[2],inactive
same,Potency,[3],inactive
same,Potency,[6],inactive
